What all share (conditions): concentration: 1 μM, replicates: in singlicate; n = 1
The test system of assay [1] is ULK2.
The test system of assay [2] is ULK3.
The subject of assay [3] is T1, VEGFR2.
T1 construct: gene KDR

Assay [4] concerns T2, VPS34.
T2 construct: gene PIK3C3

The subject of assay [5] is VRK2.
The test system of assay [6] is WEE1.
The subject of assay [7] is WEE2.
Assay [8] relates to WNK1.
Assay [9] relates to WNK2.
Assay [10] relates to WNK3.
In assay [11] the test system is WNK4.
The test system of assay [12] is T3, YANK1.
T3 construct: gene STK32A

Assay [13] has as its system T4, YANK2.
T4 construct: gene STK32B

In assay [14] the test system is T5, YANK3.
T5 construct: gene STK32C

For assay [15], the system named is T6, YES.
T6 construct: gene YES1

The test system of assay [16] is T7, YSK1.
T7 construct: gene STK25

Assay [17] has as its system T8, YSK4.
T8 construct: gene MAP3K19

Assay [18] concerns ZAK.
Assay [19] relates to ZAP70.
Assay [20] relates to T9, p38-alpha.
T9 construct: gene MAPK14
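Further: KINOMEscan kinase panel screen.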

Regarding `CSc1ccc(NC2=C(c3ccccc3Cl)C(=O)NC2=O)cc1` [SB-342411], the “%Inh” value turned out to be 0% in [1]; 0% in assay [2]; 0% in [3]; 1% in assay [4]; 0% in assay [5]; 2% in assay [6]. The “%Inh” value in assay [7] is reported as 0%; in [8], 0%; in assay [9], 3%; in [10] it was 17%; in [11], 0%; in assay [12], 12%. The “%Inh” value in [13] was found to be 0%; in assay [14] it was 9%; in assay [15] it was 9%; in assay [16], 60%; in assay [17] it was 0%; in assay [18], 20%. Besides, the “%Inh” value in assay [19] and in [20] was 0% in each case.
With `CCn1c(-c2ccncc2)nc2cnccc21` [SB-735216], the “%Inh” value in assay [1] is 8%; in assay [2], 25%; in assay [3], 24%; in [4], 25%; in assay [5], 0%; in assay [6] it was 0%. Also, the “%Inh” value in assay [7] is recorded as 1%; in assay [8], 0%; in assay [9], 29%; in assay [10], 21%; in assay [11], 22%; in assay [12], 0%. In addition, the “%Inh” value in assay [13] is on record as 4%; in assay [14], 7%; in assay [15], 16%; in [16], 0%; in assay [17], 74%; in assay [18], 23%. The “%Inh” value in assay [19] and in [20] was 0% in each case.
Consider `Fc1cccc(COc2ccc(Nc3ncnc4sc(-c5ccc[nH]5)cc34)cc2Cl)c1` [GW707818], for which the “%Inh” value was 0% in [1]; 1% in [2]; 8% in assay [3]; 0% in assay [4]; 26% in assay [5]; 6% in assay [6]. Also, the “%Inh” value in [7] is listed as 0%; in [8], 12%; in assay [9], 6%; in assay [10] it was 13%; in assay [11], 6%; in assay [12], 13%. Also, the “%Inh” value in [13] turned out to be 34%; in [14] it was 0%; in [15] it was 1%; in [16], 0%; in assay [17] it was 8%; in [18], 0%. The entries for the “%Inh” value in [19] and in assay [20] were 6% and 44%, respectively.
Turning to `Clc1ccc(-c2cc(-c3c[nH]nc3-c3ccccn3)ccn2)cc1` [GW681251], the “%Inh” value in assay [1] is 0%; in assay [2], 1%; in assay [3], 0%; in assay [4], 0%; in assay [5], 11%; in assay [6] it was 18%. Moreover, the “%Inh” value in assay [7] amounted to 0%; in assay [8], 16%; in [9] it was 0%; in assay [10], 19%; in assay [11] it was 0%; in assay [12], 0%. In addition, the “%Inh” value in [13] was found to be 0%; in [14] it was 0%; in assay [15], 0%; in assay [16] it was 0%; in [17] it was 0%; in [18], 14%. The “%Inh” value in assay [19] was 47%; in assay [20], 45%.
As for `O=C(CCO)NCCn1ccc2ncnc(Nc3ccc(Oc4cccc(C(F)(F)F)c4)c(Cl)c3)c21`, the “%Inh” value was 0% in [1]; 0% in [2]; 0% in assay [3]; 0% in [4]; 0% in assay [5]; 1% in assay [6]. Moreover, the “%Inh” value in assay [7], in assay [8], in assay [9], in assay [10], in [11] and in assay [12] was 0% each time. Further, the “%Inh” value in assay [13], in assay [14], in assay [15], in [16], in [17] and in assay [18] was 0% each time. The “%Inh” value in assay [19] and in assay [20] was 0% throughout.
As to `CNc1nccc(-c2c(-c3ccc(F)cc3)ncn2C2CCN(C)CC2)n1` [SB-222903], the “%Inh” value in assay [1] is 15%; in [2] it was 0%; in [3], 0%; in [4], 0%; in assay [5], 16%; in [6], 0%. Also, the “%Inh” value is reported as 0% in assay [7]; 0% in assay [8]; 0% in assay [9]; 0% in [10]; 9% in assay [11]; 0% in assay [12]. For the same compound, the “%Inh” value in assay [13] is 17%; in assay [14], 6%; in assay [15] it was 0%; in assay [16], 0%; in assay [17] it was 7%; in [18] it was 0%. For the same compound, the “%Inh” value in [19] is given as 0%; in assay [20], 98.6%.
With `Nc1nc(-c2ccc3c(N)n[nH]c3c2)cc(N2CCCCC2)n1` [GSK2228768], the “%Inh” value came out at 0% in [1]; 0% in assay [2]; 0% in assay [3]; 0% in assay [4]; 0% in assay [5]; 39% in assay [6]. Besides, the “%Inh” value in assay [7], in assay [8], in [9], in [10], in assay [11] and in assay [12] was 0% throughout. In addition, the “%Inh” value in [13] is reported as 0%; in assay [14], 0%; in assay [15], 0%; in assay [16], 1%; in assay [17] it was 0%; in assay [18], 0%. Besides, the “%Inh” value in [19] and in assay [20] was 0% in each case.
As to `CCc1nc(-c2cccc(N(C)S(=O)(=O)c3ccccc3)c2)c(-c2ccnc(Nc3ccc(N4CCN(C(C)=O)CC4)nc3)n2)s1` [GSK1645895], the “%Inh” value in [1] was found to be 0%; in assay [2] it was 9%; in assay [3], 31%; in [4], 0%; in assay [5], 0%; in [6], 0%. Also, the “%Inh” value in assay [7] was determined as 0%; in assay [8] it was 3%; in assay [9], 0%; in [10], 16%; in assay [11] it was 0%; in assay [12], 5%. In addition, the “%Inh” value in assay [13] worked out at 18%; in assay [14], 11%; in [15] it was 33%; in assay [16] it was 26%; in assay [17], 29%; in assay [18], 83%. The “%Inh” value amounted to 0% in assay [19] and 60% in [20].
As to `Clc1cccc(-c2nc(Nc3ccncc3)c3ccccc3n2)c1` [GW873004], the “%Inh” value in assay [1] came to 0%; in assay [2], 0%; in assay [3], 0%; in assay [4], 48%; in assay [5], 0%; in assay [6] it was 0%. For the same compound, the “%Inh” value in assay [7], in [8], in assay [9], in [10], in [11] and in assay [12] was 0% in each case. For the same compound, the “%Inh” value is given as 0% in [13]; 0% in assay [14]; 34% in [15]; 0% in assay [16]; 0% in assay [17]; 0% in assay [18]. For the same compound, the “%Inh” value in assay [19] and in [20] was 0% each time.
For `COc1cc2ncnc(Nc3ccc(OCc4ccccc4Br)c(Cl)c3)c2cc1OC.Cl` [GI261590], the “%Inh” value came to 0% in assay [1]; 3% in [2]; 0% in assay [3]; 0% in [4]; 11% in [5]; 0% in [6]. Besides, the “%Inh” value in assay [7] was 0%; in assay [8] it was 14%; in [9], 0%; in assay [10], 22%; in assay [11] it was 52%; in [12], 0%. Also, the “%Inh” value in assay [13] is recorded as 0%; in [14], 21%; in [15], 31%; in assay [16], 0%; in assay [17], 33%; in [18], 33%. For the same compound, the entries for the “%Inh” value in assay [19] and in assay [20] were 19% and 63%, respectively.
Consider `Fc1cccc(COc2ccc(Nc3ncnc4cc[nH]c34)cc2Cl)c1`, for which the “%Inh” value in assay [1] came out at 14%; in assay [2], 34%; in assay [3], 16%; in assay [4], 18%; in assay [5] it was 13%; in assay [6] it was 12%. The “%Inh” value came out at 4% in assay [7]; 0% in assay [8]; 14% in assay [9]; 0% in [10]; 28% in assay [11]; 26% in assay [12]. The “%Inh” value in assay [13] was found to be 0%; in [14], 9%; in assay [15], 20%; in assay [16] it was 0%; in assay [17], 18%; in [18], 0%. In addition, the “%Inh” value in assay [19] and in [20] was 0% in each case.
As for `Nc1nccc2scc(-c3ccc4c(c3)CCN4C(=O)Cc3cc(F)ccc3F)c12` [GSK2587663], the “%Inh” value in assay [1] worked out at 0%; in [2] it was 6%; in assay [3] it was 0%; in assay [4] it was 8%; in assay [5], 0%; in assay [6], 44%. Further, the “%Inh” value in assay [7] is on record as 0%; in assay [8], 33%; in assay [9], 0%; in [10] it was 37%; in [11], 5%; in assay [12], 26%. Moreover, the “%Inh” value amounted to 0% in [13]; 20% in assay [14]; 10% in assay [15]; 11% in [16]; 32% in [17]; 9% in [18]. In addition, the “%Inh” value in assay [19] and in [20] was 0% throughout.
As to `Oc1ccc2ncnc(Nc3ccc(OCc4ccccc4)cc3)c2c1` [GI262866], the “%Inh” value was determined as 0% in assay [1]; 4% in [2]; 0% in assay [3]; 0% in [4]; 0% in [5]; 0% in [6]. Also, the “%Inh” value in assay [7] stood at 0%; in assay [8], 0%; in assay [9] it was 0%; in [10] it was 0%; in assay [11], 14%; in assay [12], 0%. Also, the “%Inh” value came to 0% in assay [13]; 15% in [14]; 0% in assay [15]; 0% in assay [16]; 7% in assay [17]; 18% in assay [18]. In addition, the “%Inh” value in assay [19] and in assay [20] was 0% throughout.
As for `FC(F)(F)c1cc(Nc2nccc(-c3c(-c4ccc(Cl)cc4)nn4ncccc34)n2)ccc1Cl` [GW829351], the “%Inh” value in assay [1] was determined as 6%; in assay [2], 0%; in assay [3], 0%; in assay [4], 2%; in assay [5], 56%; in assay [6] it was 9%. Moreover, the “%Inh” value in [7], in [8], in assay [9], in assay [10], in assay [11] and in assay [12] was 0% in each case. Further, the “%Inh” value is 0% in assay [13]; 4% in [14]; 0% in assay [15]; 0% in assay [16]; 0% in assay [17]; 0% in assay [18]. In addition, the results for the “%Inh” value in assay [19] and in [20] were 0% and 43%, respectively.
Take `CN1c2ccc(-c3ccc(C(=O)NCCO)cc3)cc2-c2[nH]ncc2S1(=O)=O`: the “%Inh” value is 30% in [1]; 0% in [2]; 44% in assay [3]; 30% in assay [4]; 0% in [5]; 0% in [6]. For the same compound, the “%Inh” value in [7] is 1%; in assay [8] it was 0%; in assay [9], 0%; in assay [10] it was 0%; in [11] it was 0%; in assay [12] it was 0%. Moreover, the “%Inh” value in assay [13] is given as 0%; in assay [14], 0%; in assay [15], 12%; in assay [16], 13%; in assay [17], 8%; in assay [18], 20%. For the same compound, the “%Inh” value in assay [19] and in [20] was 0% in each case.

The record behind these values is publication PMC5540273 (PLoS ONE, 2017).
